# From PubChem BioAssay AID686979 (National Center for Advancing Translational Sciences (NCATS), 2013)
# Among all 420,000 compounds or so, about 50,000 (12%) were called active. About 26% were inconclusive and are not listed. Calls come from the whole dose curve; as a rule, active = well fitted inhibition curve with a large enough effect; inconclusive = small, poorly fitted or top-dose-only effect; inactive = flat fitted curve, though single readings scatter. The sample as a whole holds a higher share of actives than the screen did.
# Assay: qHTS for Inhibitors of human tyrosyl-DNA phosphodiesterase 1 (TDP1): qHTS in cells in presence of CPT; note: nearly all actives have a fitted effect of over 55% in size
# Conditions: chicken DT40 Tdp1-/-;hTDP1 cells + 20 nM CPT, ATP luminescence, 48 h; series mostly up to 46.2 µM; activity change, negative = growth inhibition: at the top concentration
# Method in brief: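 Cell growth measured by CellTiter-Glo luminescence after a minimum 48 h, 37 C compound exposure with 20 nM CPT in Tdp1-knockout DT40 cells stably expressing hTDP1, seeded 400/well; qHTS titration format.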
# % is set by controls: 0 for no effect and ±100 for the full control effect; potency is the fitted concentration of half-maximal effect.
SMILES,"activity change, negative = growth inhibition",Potency
COc1ccc(-n2nnnc2CNC(=O)c2ccc3ccccc3c2)cc1,-13.1% (inactive),–
O=C(NNC(=S)NC(=O)c1cn(-c2ccccc2)nc1-c1ccccc1)c1ccncc1,–,14.6 µM (active)
O=C(NC(Cc1ccccc1)C(=O)O)/C(=C\c1ccccc1)NC(=O)c1ccco1 (configuration not stated),-4.94% (inactive),–
Cc1ccc(S(=O)(=O)n2oc(=O)c(C3CCCCC3)c2N)cc1,0.443% (inactive),–
CC(C)Sc1ncnc2c1cnn2-c1ccccc1,-7.47% (inactive),–
COc1cccc(-c2nc(S(=O)(=O)c3ccc(C)cc3)c(NCc3ccccc3)o2)c1,–,16.4 µM (active)
CC1CCN(CC(=O)Nc2nccs2)CC1,-24.2% (inactive),–
Cc1nc(C(F)(F)F)ccc1C(=O)N1CCC1(C)C(=O)NS(=O)(=O)c1ccccc1 (configuration not stated),-7.92% (inactive),–
CN(C)C(=O)Cn1c(=O)n(S(=O)(=O)c2ccccc2)c2ccccc21,33.8% (inactive),–
COc1cccc(CNC(=O)C2CCN(S(=O)(=O)c3ccc4c(ccn4C)c3)CC2)c1,-15.4% (inactive),–
Cc1ccccc1S(=O)(=O)NC(=O)C1(C)CCN1C(=O)C1(c2ccccc2)CCCC1 (configuration not stated),–,14.6 µM (active)
Nc1nc(SCC(=O)NCCN2CCOCC2)nc2sc3c(c12)CCC3,1.37% (inactive),–
COC(=O)C[C@H]1C=C[C@H](NC(=O)c2ccc(F)cc2)[C@@H](CO)O1,-3.56% (inactive),–
Cc1cc(Cl)ccc1NC(=S)N1CCC(C(N)=O)(N2CCCCC2)CC1,-16.5% (inactive),–
O=C(COc1ccccc1)NCCc1nc2ccccc2[nH]1,-7.59% (inactive),–
CCCn1c(=N)n(CC(=O)c2ccc(Cl)c(Cl)c2)c2ccccc21,–,10.3 µM (active)
O=C(NCCCCCCCCCNC(=O)C(F)(F)F)C(F)(F)F,-14.6% (inactive),–
CCN(Cc1ccccc1)S(=O)(=O)c1cc2c3c(c1)CCN3C(=O)CC2,-22% (inactive),–
COCCNC(=O)C1C(=O)Nc2ccccc2C(=O)N1c1ccc2c(c1)OCCO2 (configuration not stated),-9.47% (inactive),–
COC(=O)/C(=C1\Oc2ccc(C(C)(C)C)cc2S1)C(F)(F)F,-18.1% (inactive),–
COc1ccc(OCC(=O)NNC(=O)c2cccc(C)c2)cc1,-11.5% (inactive),–
COC(=O)c1ccccc1NS(=O)(=O)c1ccc2c(c1)CCCN2C(C)=O,-17% (inactive),–
N#C/C(=C(/O)COc1cccc2ccccc12)c1nc2ccccc2[nH]1,-5.59% (inactive),–
Cc1cc(NC(=O)CCC(=O)N(CC(=O)NCC2CCCO2)c2ccccc2)no1 (configuration not stated),1.99% (inactive),–
CCCNC(=O)C(=O)Nc1cc2c3c(c1)CCC(=O)N3CCC2,–,inactive

SMILES,"activity change, negative = growth inhibition",Potency
Cc1ccc(-c2csc(NC(=O)C3=COCCO3)n2)cc1C,–,13 µM (active)
CN1CCN(C(CNC(=O)c2ccccc2F)c2ccc3c(c2)OCO3)CC1 (configuration not stated),6.41% (inactive),–
Cc1ccc(NC(=O)C(Cc2ccccc2)NS(=O)(=O)c2ccc3c(c2)oc(=O)n3C)cc1C (configuration not stated),8.66% (inactive),–
CCc1nc(N2CCN(C(C)=O)CC2)c2c3c(sc2n1)CCCC3,-8.38% (inactive),–
O=C(CCn1nnc2ccccc2c1=O)N[C@@H](Cc1c[nH]c2ccccc12)C(=O)O,14.2% (inactive),–
COc1ccc(NC(=O)NNC(=O)COc2cc(C)c(Cl)c(C)c2)c(OC)c1,-9.26% (inactive),–
COCC(C)OC(=O)c1c(N)n(CCCN2CCOCC2)c2nc3ccccc3nc12 (configuration not stated),2.35% (inactive),–
Cc1cc(NC(=O)CSc2nnnn2-c2ccc(F)cc2)no1,-0.0128% (inactive),–
Cn1nccc1NS(=O)(=O)c1ccc(F)cc1,3.58% (inactive),–
Cc1cc2cc(CNC(=O)c3cccs3)ccc2[nH]1,-0.633% (inactive),–
COc1ccc(CCNC(=O)CCCn2c(=O)c3ccccc3n(Cc3ccc(C)cc3)c2=O)cc1OC,–,23.1 µM (active)
O=S(=O)(c1ccc2nc(N3CCN(c4cccc(Cl)c4)CC3)ccc2c1)N1CCCCC1,4.01% (inactive),–
Cc1ccccc1C(=O)N1CCN(c2ccc(NC(=O)c3cccs3)cc2)CC1,–,18.4 µM (active)
Cc1cccc(-c2noc(-c3ccc(F)cc3)n2)c1,11% (inactive),–
COc1ccc(/C(C)=N\NC(=O)c2ccc(-c3ccccc3)cc2)c(F)c1,1.06% (inactive),–
CCOc1ccc(/C(O)=C2\C(=O)C(=O)N(c3ccc(OC)cc3)C2c2ccccc2[N+](=O)[O-])cc1 (configuration not stated),-12.9% (inactive),–
CN(CC(=O)Nc1ccccc1Cl)C(=O)c1ccccc1SCC(=O)N1CCCC1,1.16% (inactive),–
Cc1ccc(-c2nc(Cn3c(=O)cc(-c4ccccc4)c4c(C)nn(C)c43)c(C)o2)cc1,-16.3% (inactive),–
CCc1ccccc1N(C)C(=O)C1CCCN(c2ncnc3onc(-c4ccc(F)cc4)c23)C1 (configuration not stated),–,13 µM (active)
O=C(NC1CCCCC1)C1CCCN(S(=O)(=O)c2ccc(Br)s2)C1 (configuration not stated),-19% (inactive),–
Cc1cc(C)c(NC(=O)CN2C(=O)NC(Cc3ccccc3)C2=O)c(C)c1 (configuration not stated),-14.1% (inactive),–
O=S(=O)(c1ccccc1)c1nc(-c2ccc(Cl)cc2Cl)oc1N1CCCCC1,–,14.6 µM (active)
CCc1cc2c(cc3c(=O)n(CC(=O)N4CCN(c5cc(Cl)ccc5C)CC4)ncn32)s1,-19.2% (inactive),–
CCNC(=O)CCc1nc(-c2ccc(C(C)(C)C)cc2)no1,–,16.4 µM (active)
COc1cccc(CNc2nc3nc4c(c(=O)n3[nH]2)CCC4)c1,7.39% (inactive),–

SMILES,"activity change, negative = growth inhibition",Potency
COc1cccc(-c2cc3nc(NCc4ccccc4OC)n(C)c(=O)c3s2)c1,–,13 µM (active)
CC(C)(C)C(=O)OCc1nc(-c2ccc(O)c(O)c2)cs1,–,6.51 µM (active)
CCCCC1(C(=O)OCC)NC(c2ccc(O)cc2)C2C(=O)N(c3ccccc3)C(=O)C21 (configuration not stated),–,14.6 µM (active)
O=C(COC(=O)c1cc(=O)[nH]c2ccccc12)NCc1cccc(Cl)c1,-26.8% (inactive),–
CC1CC1C(=O)OCC(=O)c1c(N)n(C)c(=O)n(C)c1=O (configuration not stated),-2.39% (inactive),–
Cc1ccc(-n2c3nc(=O)[nH]c(=O)c-3cc3c(Cl)cccc32)cc1,–,1.46 µM (active)
Cc1ccc(Cn2c(C)nc3c(c2=O)c2nc4ccccc4nc2n3Cc2ccco2)cc1,–,25.9 µM (active)
COC(=O)c1ccc(NC(=O)CSc2nnc(C3CC3)n2C)cc1,6.22% (inactive),–
O=C(CC[C@H]1O[C@@H](n2ccc(=O)[nH]c2=O)[C@H](O)[C@@H]1O)N[C@H](Cc1ccccc1)C(=O)NCc1ccco1,7.85% (inactive),–
CC(C)CCNC(=O)c1[nH]c(C(F)(F)F)nc1-c1ccccc1,-24.5% (inactive),–
COC(=O)CSc1nccc(-c2cccs2)n1,3.52% (inactive),–
COc1ccccc1/C=C1\SC(=O)N(CCC(=O)N(C)C2CCS(=O)(=O)C2)C1=O (configuration not stated),-20.6% (inactive),–
O=C(Nc1cc(C(F)(F)F)ccc1Cl)c1cc2nc(-c3ccc4c(c3)OCO4)cc(C(F)(F)F)n2n1,0.0565% (inactive),–
CN(C(=O)COC(=O)CNC(=O)C12CC3CC(CC(C3)C1)C2)c1ccccc1,-8.7% (inactive),–
COc1cc(C(=O)NCc2nnc(SCC(=O)Nc3nc4ccc(C)cc4s3)o2)cc(OC)c1OC,–,4.11 µM (active)
COc1cccc(CNC(=O)c2ccc3c(c2)sc2nc(-c4cccc(OC)c4)cn23)c1,–,6.51 µM (active)
CCOC(=O)c1ccc(N2C(=O)CC(Sc3nc(O)c(CC)c(=O)[nH]3)C2=O)cc1 (configuration not stated),1.86% (inactive),–
Cc1ccc(S(=O)(=O)CCC(=O)OCC(=O)N(C)C2CCS(=O)(=O)C2)cc1 (configuration not stated),-1.21% (inactive),–
CC1O[C@@H](OC2C(O)C(C)O[C@H](OC(=O)[C@]34CCC(C)(C)C[C@H]3C3=CCC5[C@@]6(C)CC(O)C(O[C@@H]7OC(CO)C(O)[C@@H](O)[C@@H]7O)[C@@](C)(C(=O)O)C6CC[C@@]5(C)[C@]3(CO)CC4)C2O[C@H]2OC(C)[C@@H](O[C@@H]3OCC(O[C@@H]4OC(CO)C(O)[C@H](O)C4O)[C@@H](O)[C@@H]3O)[C@H](O)C2O)C(O)C(O)C1O (some centres not stated),11.8% (inactive),–
COc1ccc(C2Sc3ccccc3NC3=C2C(=O)c2ccccc23)c(OC)c1OC (configuration not stated),–,1.84 µM (active)
CN(c1ccccc1)S(=O)(=O)c1ccc(Cl)c(C(=O)OCC(N)=O)c1,0.976% (inactive),–
O=C(Nc1nnc([C@H]2C[C@H](O)[C@@H](CO)O2)s1)c1cccc(Cl)c1,-16.4% (inactive),–
O=C(CCC(=O)OCc1cccc(C(=O)Oc2ccccc2)c1)Nc1cccc2ccccc12,-26.9% (inactive),–
CCn1c(SCc2ccccc2)nc2c(c1=O)SCC2,-21.4% (inactive),–
O=C(O)CCC(=O)NCc1ccc(C(=O)O)cc1,5.55% (inactive),–

SMILES,"activity change, negative = growth inhibition",Potency
Cc1cc(/C=N/Nc2ccc([N+](=O)[O-])cn2)c(C)n1-c1cccc(C(=O)O)c1,-21.9% (inactive),–
O=C(NNC(=O)c1cc(S(=O)(=O)N2CCCCC2)ccc1Cl)c1ccccc1O,–,23.1 µM (active)
N#CCSc1nc2ccc(N3CCOCC3)cc2c(=O)n1CCc1ccccc1,–,23.1 µM (active)
Cc1cccc(NC(=O)CCn2c(=O)oc3ccccc32)c1,15.7% (inactive),–
Cc1nn(CC(=O)NCC2CCCO2)c(=O)c2cc3ccccc3n12 (configuration not stated),40.8% (inactive),–
COc1cc(NS(=O)(=O)c2ccc(NC(=S)NC(=O)c3ccc(Br)cc3)cc2)ncn1,-7.13% (inactive),–
Cc1ccc(C)c(N2CCN(C(=O)CCCCn3c(=O)[nH]c4ccccc4c3=O)CC2)c1,–,16.4 µM (active)
COc1ccc(-c2csc(NC(=O)CCCc3cccs3)n2)cc1,-23.6% (inactive),–
CCCOC(=O)c1c(NC(=O)c2cc3nc(-c4ccc(OC)cc4)cc(C(F)(F)F)n3n2)sc2c1CCCC2,-5.48% (inactive),–
COc1cccc(NC(=O)N2C3CCCC2CC(NC(C)=O)C3)c1 (configuration not stated),-14% (inactive),–
N#Cc1c(NCCO)ccc([N+](=O)[O-])c1NCCO,7.25% (inactive),–
Cn1cccc1C(C#N)c1ccccc1C#N (configuration not stated),-1.65% (inactive),–
COc1ccc(NC(=O)CS(=O)(=O)c2ccccc2)cc1,31.2% (inactive),–
O=C(COc1ccc(-c2ccccc2)cc1)NN=C1CCCC1,6.33% (inactive),–
CCN(CC)S(=O)(=O)c1cccc(C(=O)NCC(=O)OCC(=O)NCc2ccccc2)c1,–,inactive
COc1ccc(CCn2ccc(O)c(Cc3ccc(Cl)cc3Cl)c2=O)cc1OC,3.26% (inactive),–
CNC(=O)C[C@H]1C(=O)N(c2ccc(OC)cc2)C[C@@H]1Cc1ccccc1,-26.9% (inactive),–
C=O,10.9% (inactive),–
CC(=O)Nc1ccc(NC(=O)C(C)n2c3ccccc3c3nc(=O)cc(C)n32)cc1 (configuration not stated),-1.13% (inactive),–
CCOC(=O)c1c(/N=C/c2cc(C)ccc2O)sc2c1CCC2,11.4% (inactive),–
COc1cc(NC(=O)CCS(=O)(=O)c2ccc3c(c2)oc(=O)n3C)cc(OC)c1,1.78% (inactive),–
COC(=O)C1CC2=C(CC(C)(C)CC2=O)N(c2ccccc2)C1=O (configuration not stated),-3.49% (inactive),–
